# Reference: PubChem BioAssay AID1159580 (chemical genetic matrix, 2015)
# Several values for one entry are separate records, joined by “and”; a condition that tells them apart may be missing. Equal values may be shown once. Among all 5,500 compounds or so, about 2,000 (36%) were called active. Inconclusive results (about 18%) are left out. This is one part of the list. A number with no mark means an inactive call. No stated cut-off is given here; in the data, active means normalized growth mostly below about 0.91 (no sharp cut-off); inconclusive means no clear call, values can overlap the other calls; inactive means mostly above about 0.92.
# Assay: chemical genetic growth profiling, strain panel (AID 1159580);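 further: tested at 20 µM; growth read once vehicle control cultures reached saturation at 30 °C; 1 = growth at the plate median or of vehicle wells; lower values mean less growth of the strain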
# Settings: S. cerevisiae deletion strains, growth OD
compound,measurement,setting,value
CN1CCC(=C2c3ccccc3Sc3ccccc32)CC1,normalized growth,"locus YAL013W, strain DEP1, hits give low values",0.994
same,normalized growth,"locus YAL021C, strain ccr4, hits give low values",0.936
same,normalized growth,"locus YAL026C, strain drs2, hits give low values",0.994
same,normalized growth,"locus YAL030W, strain snc1, hits give low values",1.03
same,normalized growth,"locus YBL061C, strain skt5, hits give low values",1.04
same,normalized growth,"locus YBR009C, strain hhf1, hits give low values",1.06
same,normalized growth,"locus YBR021W, strain FUR4, hits give low values",0.775 (active)
same,normalized growth,"locus YBR023C, strain chs3, hits give low values",1.02
same,normalized growth,"locus YBR171W, strain sec66, hits give low values",1.04
same,normalized growth,"locus YBR229C, strain ROT2, hits give low values",0.998
same,normalized growth,"locus YBR231C, strain swc5, hits give low values",1.05
same,normalized growth,"locus YBR279W, strain paf1, hits give low values",1.02
same,normalized growth,"locus YCL011C, strain gbp2, hits give low values",1.04
same,normalized growth,"locus YCL016C, strain dcc1, hits give low values",1.03
same,normalized growth,"locus YCL029C, strain bik1, hits give low values",1.05
same,normalized growth,"locus YCL061C, strain MRC1, hits give low values",1.04
same,normalized growth,"locus YCL069W, strain vba3, hits give low values",1.02
same,normalized growth,"locus YCR088W, strain abp1, hits give low values",1.03
same,normalized growth,"locus YDL005C, strain med2, hits give low values",1.05
same,normalized growth,"locus YDL035C, strain GPR1, hits give low values",0.951
same,normalized growth,"locus YDL040C, strain nat1, hits give low values",1.01
same,normalized growth,"locus YDL074C, strain BRE1, hits give low values",0.986
same,normalized growth,"locus YDL101C, strain DUN1, hits give low values",1.03
same,normalized growth,"locus YDL134C, strain PPH21, hits give low values",1.01
same,normalized growth,"locus YDL185W, strain tfp1, hits give low values",1.01
same,normalized growth,"locus YDL192W, strain arf1, hits give low values",1.01
same,normalized growth,"locus YDR001C, strain nth1, hits give low values",1.02
same,normalized growth,"locus YDR069C, strain doa4, hits give low values",1.02
same,normalized growth,"locus YDR101C, strain arx1, hits give low values",1.01
same,normalized growth,"locus YDR137W, strain rgp1, hits give low values",1.2 [resistant] (active)
same,normalized growth,"locus YDR150W, strain NUM1, hits give low values",1.01
same,normalized growth,"locus YDR159W, strain sac3, hits give low values",1.07
same,normalized growth,"locus YDR162C, strain NBP2, hits give low values",1.01
same,normalized growth,"locus YDR195W, strain ref2",1.11
same,normalized growth,"locus YDR297W, strain sur2, hits give low values",1.03
same,normalized growth,"locus YDR318W, strain mcm21, hits give low values",1.01
same,normalized growth,"locus YDR334W, strain swr1, hits give low values",1.03
same,normalized growth,"locus YDR335W, strain msn5, hits give low values",1.02
same,normalized growth,"locus YDR388W, hits give low values",0.955
same,normalized growth,"locus YDR392W, strain spt3, hits give low values",0.982
same,normalized growth,"locus YDR502C, strain sam2, hits give low values",0.995
same,normalized growth,"locus YEL003W, strain gim4, hits give low values",1.03
same,normalized growth,"locus YEL037C, strain rad23, hits give low values",1.02
same,normalized growth,"locus YEL061C, strain CIN8 (second series), hits give low values",1.02
same,normalized growth,"locus YEL061C, strain CIN8, hits give low values",1.01
same,normalized growth,"locus YER015W, strain faa2, hits give low values",1.01
same,normalized growth,"locus YER016W, strain bim1, hits give low values",1.03
same,normalized growth,"locus YER110C, hits give low values",1.01
same,normalized growth,"locus YER111C, strain swi4, hits give low values",1.03
same,normalized growth,"locus YER155C, strain BEM2 (second series), hits give low values",1.03
same,normalized growth,"locus YER155C, strain BEM2, hits give low values",1.01
same,normalized growth,"locus YER167W, strain BCK2, hits give low values",1.01
same,normalized growth,"locus YFR010W, strain ubp6, hits give low values",0.999
same,normalized growth,"locus YGL078C, strain dbp3, hits give low values",1.01
same,normalized growth,"locus YGL086W, strain mad1, hits give low values",0.99
same,normalized growth,"locus YGL167C, strain pmr1, hits give low values",1.03
same,normalized growth,"locus YGL173C, strain kem1, hits give low values",1.04
same,normalized growth,"locus YGL227W, strain vid30, hits give low values",1.03
same,normalized growth,"locus YGL240W, strain doc1, hits give low values",1.06
same,normalized growth,"locus YGL248W, strain PDE1, hits give low values",1
same,normalized growth,"locus YGL253W, strain hxk2, hits give low values",1.01
same,normalized growth,"locus YGR078C, strain PAC10, hits give low values",0.977
same,normalized growth,"locus YGR135W, strain pre9, hits give low values",0.934
same,normalized growth,"locus YGR229C, strain SMI1, hits give low values",0.839
same,normalized growth,"locus YGR252W, strain gcn5, hits give low values",0.765 (active)
same,normalized growth,"locus YHR013C, strain ard1, hits give low values",0.934
same,normalized growth,"locus YHR027C, strain rpn1, hits give low values",1.02
same,normalized growth,"locus YHR030C, strain SLT2, hits give low values",1.01 and 0.969
same,normalized growth,"locus YHR079C, strain IRE1 (second series), hits give low values",1.02
same,normalized growth,"locus YHR079C, strain IRE1, hits give low values",0.986
same,normalized growth,"locus YHR094C, strain hxt1, hits give low values",1.01
same,normalized growth,"locus YHR129C, strain ARP1, hits give low values",1.01
same,normalized growth,"locus YHR142W, strain chs7, hits give low values",0.98
same,normalized growth,"locus YHR200W, strain rpn10, hits give low values",1.01
same,normalized growth,"locus YIL066C, strain RNR3, hits give low values",1.01
same,normalized growth,"locus YIL073C, strain SPO22, hits give low values",1.01
same,normalized growth,"locus YIL125W, strain kgd1, hits give low values",1
same,normalized growth,"locus YIR030C, strain dcg1, hits give low values",1.02
same,normalized growth,"locus YJL092W, strain hpr5, hits give low values",1.02
same,normalized growth,"locus YJL095W, strain BCK1 (second series), hits give low values",1.02
same,normalized growth,"locus YJL095W, strain BCK1, hits give low values",0.974 and 0.973
same,normalized growth,"locus YJL115W, strain asf1, hits give low values",1.02
same,normalized growth,"locus YJL129C, strain trk1, hits give low values",1.07
same,normalized growth,"locus YJL134W, strain LCB3, hits give low values",0.994
same,normalized growth,"locus YJL154C, strain vps35, hits give low values",1.01
same,normalized growth,"locus YJL164C, strain tpk1, hits give low values",1.02
same,normalized growth,"locus YJL166W, strain qcr8, hits give low values",1.03
same,normalized growth,"locus YJL168C, strain set2, hits give low values",1.01
same,normalized growth,"locus YJL187C, strain SWE1 (second series), hits give low values",1.02
same,normalized growth,"locus YJL187C, strain SWE1, hits give low values",1.02
same,normalized growth,"locus YJR043C, strain POL32, hits give low values",1.07
same,normalized growth,"locus YJR066W, strain TOR1, hits give low values",0.956
